Screening results as filed in PubChem BioAssay.
Most compounds without a hit are left out; they make up all but 3.5% or so of the library.
FBW7 activator = human FBW7 E3 ligase activation, primary screen; Q969H0; AlphaScreen FBW7–phospho-cyclin E peptide binding, activator screen; normalized activity (activation), % at 26.1 µM; 650,000 tested, 0.13% active; AID 1259310; in the data active = normalized activity above about 1.9%;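 note: purified mutant Fbw7 with reduced substrate affinity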
MITF primary = blocks human microphthalmia-associated transcription factor | O75030 | AlphaScreen MITF homodimerization, bead proximity signal | inhibition, % at 2.6 µM | 650,000 tested, 0.91% active | AID 1259374; in the data active = inhibition above about 50%;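 note: 0% = vehicle wells with protein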
Target sequence (O75030 whole entry, looked up): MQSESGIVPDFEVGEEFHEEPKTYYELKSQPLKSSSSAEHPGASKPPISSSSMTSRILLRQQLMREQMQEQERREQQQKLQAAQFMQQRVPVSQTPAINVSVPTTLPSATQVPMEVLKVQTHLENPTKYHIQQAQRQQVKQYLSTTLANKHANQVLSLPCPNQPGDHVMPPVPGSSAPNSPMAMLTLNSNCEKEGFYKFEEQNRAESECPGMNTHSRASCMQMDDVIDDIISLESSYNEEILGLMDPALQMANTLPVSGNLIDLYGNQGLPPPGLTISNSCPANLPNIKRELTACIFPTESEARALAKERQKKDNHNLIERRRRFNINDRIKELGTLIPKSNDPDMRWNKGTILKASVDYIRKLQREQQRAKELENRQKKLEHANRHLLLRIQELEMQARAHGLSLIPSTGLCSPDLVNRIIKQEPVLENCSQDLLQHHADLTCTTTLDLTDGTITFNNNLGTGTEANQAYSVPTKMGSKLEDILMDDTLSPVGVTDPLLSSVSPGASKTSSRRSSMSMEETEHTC
GPR151 activ = human GPR151 activation; Q8TDV0; PathHunter beta-arrestin GPR151 cells, luminescence; activation, % at 11.2 µM; 650,000 tested, 1% active; in the data active = activation above about 4.9%;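 note: 0% = median of compound wells and 100% = cells with positive control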
TEAD-YAP block = TEAD-YAP interaction inhibition. HEK-TIYL cells, TEAD-Gal4/YAP UAS-luciferase luminescence. inhibition, % at 9.12 µM. 640,000 tested, 1.4% active; in the data active = inhibition above about 32%;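 note: 0% = median of test compound wells and 100% = reference inhibitor wells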
GPR151 confirm = confirmation of human GPR151 activators | 6,700 tested, under 10 active | activation, % at 11.2 µM | AID 1508609 | shares compounds with GPR151 activ | GPR151 PathHunter beta-arrestin cells, luminescence, 90 min; % of EA-reagent control over plate median;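 active = mean percent activation across replicates above the confirmation screen cutoff of 4.91%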
GPR119 ag = GPR119 activation, counter-screen for GPR151 activators. GPR119 PathHunter beta-arrestin cells, luminescence, 90 min; 0 = compound-well median, 100 = enzyme-acceptor control. shares compounds with GPR151 activ. 6,700 tested, 0.3% active. AID 1508611. activation, % at 11.2 µM;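 active = mean percent activation in the counterscreen above 29.09%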;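 note: counterscreen on off-target GPR119 to flag nonselective hits from the GPR151 activator screen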
* = called active by the depositor.

For CC(=O)OC[C@H]1O[C@@H](n2ccc(=O)[nH]c2=S)C(OC(C)=O)C1OC(C)=O (stereo partly drawn) the results were FBW7 activator 0, MITF primary -6, GPR151 activ 5.9*, TEAD-YAP block -1, GPR151 confirm 0 and GPR119 ag -10.
Cc1ccc(NC(=O)Cc2nn(C)c(=O)c3ccccc23)cc1F was read as FBW7 activator 0, MITF primary 3, GPR151 activ 1 and TEAD-YAP block 20.
`COc1ccc(C2=CC(c3ccc(C)cc3)n3ncnc3N2)cc1OC` (stereo not drawn) gave FBW7 activator 0, MITF primary 3, GPR151 activ 1 and TEAD-YAP block -68.
`O=C(/C=C\c1ccc(Cl)cc1)Nn1c(-c2ccc(F)cc2)nc2ccccc2c1=O` gave FBW7 activator 1, MITF primary 27, GPR151 activ 0 and TEAD-YAP block 8.
For COC(=O)c1cc(COC(=O)c2cccc(S(=O)(=O)NCc3ccccc3)c2)oc1C the results were FBW7 activator 0, MITF primary 11, GPR151 activ 0 and TEAD-YAP block -5.
`NC(=O)/C(=N/O)c1nc(-c2ccc(Br)cc2)cs1` gave FBW7 activator 0, MITF primary -4, GPR151 activ 0 and TEAD-YAP block 9.
`O=C(CCN1C(=O)/C(=C\c2cccs2)SC1=S)N1CCCC1` gave FBW7 activator -1, MITF primary 5, GPR151 activ 6.0*, TEAD-YAP block 21, GPR151 confirm -1 and GPR119 ag -8.
Cc1ccc(O)c(N=Nc2ccc(S(=O)(=O)O)cc2)c1 was read as FBW7 activator 0, MITF primary 9, GPR151 activ -7 and TEAD-YAP block 14.
For O=C(CSc1nnc(NCc2ccccc2)s1)c1ccc(F)cc1 the results were FBW7 activator 0, MITF primary 2, GPR151 activ 1 and TEAD-YAP block -16.
`O=C(O)C(O)C(O)C(O)C(O)C(=O)O` (stereo not drawn) (tested in a mixture with another compound) gave FBW7 activator 0, MITF primary -4 and GPR151 activ 0.
Cc1cccc(C(=O)N/N=C/c2ccccc2F)c1 was read as FBW7 activator 0, MITF primary -9, GPR151 activ 0 and TEAD-YAP block -9.
Screening O=c1c2ccccc2nc(SCc2ccc(Cl)cc2)n1C1CCCCC1 returned FBW7 activator 0, MITF primary -6, GPR151 activ 0 and TEAD-YAP block -11.
Screening Cc1ccc2nc(SCC(=O)Nc3nccs3)nc(C)c2c1 returned FBW7 activator 0, MITF primary -22, GPR151 activ -1 and TEAD-YAP block 4.
Screening COc1ccc(NC(=O)C2CCN(c3nnc(N4CCCC4=O)s3)CC2)cc1 returned FBW7 activator 0, MITF primary -5, GPR151 activ 6.3*, TEAD-YAP block 1, GPR151 confirm 1 and GPR119 ag -4.
Screening NNC(=O)c1cccc(S(=O)(=O)N2CCOCC2)c1 returned FBW7 activator 0, MITF primary -2, GPR151 activ -1 and TEAD-YAP block -11.
For Cc1ccc(OCC(=O)Nc2ccc(Br)cn2)c(C)c1 the results were FBW7 activator 0, MITF primary 0, GPR151 activ 8.3*, TEAD-YAP block -19, GPR151 confirm -1 and GPR119 ag -10.
COC(=O)C1=CN(Cc2ccc(OC)cc2)C=C(C(=O)OC)C1c1ccc(Cl)c([N+](=O)[O-])c1 was read as FBW7 activator 0, MITF primary 16, GPR151 activ 0 and TEAD-YAP block 0.
Screening COc1ccc2c(c1)CCC(C)N2S(=O)(=O)c1ccc(C2CNC(=O)C2)cc1 (stereo not drawn) returned FBW7 activator 0, MITF primary 2, GPR151 activ 8.3*, TEAD-YAP block 3, GPR151 confirm 0 and GPR119 ag 4.
`COc1ccc2nc(Nc3nc(-c4ccccc4)cc(=O)[nH]3)nc(C)c2c1` gave FBW7 activator 0, MITF primary -6, GPR151 activ 6.8*, TEAD-YAP block 3, GPR151 confirm 0 and GPR119 ag 13.
Screening O=C(Nc1nc(-c2ccc(I)cc2)cs1)C1CC1 returned FBW7 activator 0, MITF primary 13, GPR151 activ 5.9*, TEAD-YAP block -41, GPR151 confirm 0 and GPR119 ag 9.
For CCOC(=O)N1CCN(C(=O)C(=O)NNC(=O)c2cccc(F)c2)CC1 the results were FBW7 activator 0, MITF primary 4, GPR151 activ 1 and TEAD-YAP block -1.
Screening CCn1cc(CN2CCC(n3nccc3NC(=O)c3ccc(OC)cc3)CC2)cn1 returned FBW7 activator 0, MITF primary 6, GPR151 activ 5.2*, TEAD-YAP block 9, GPR151 confirm -1 and GPR119 ag -20.
CCOC(=O)N1CCN(c2c(NC3CCCCC3)c(=O)c2=O)CC1 was read as FBW7 activator 0, MITF primary 10, GPR151 activ 0 and TEAD-YAP block 1.
Screening COc1ccc2nc(N3CCC(C(=O)N4CCCC4)CC3)sc2c1 returned FBW7 activator 0, MITF primary -7, GPR151 activ 6.9*, TEAD-YAP block -27, GPR151 confirm 0 and GPR119 ag 1.
For CN1C(=O)C(O)(CC(=O)c2ccc3ccccc3c2)c2ccccc21 (stereo not drawn) the results were FBW7 activator 0, MITF primary 5, GPR151 activ 0 and TEAD-YAP block -2.
`CCCN(CCC)C(=O)Cc1ccc(Br)cc1` gave FBW7 activator 1, MITF primary 24, GPR151 activ 8.4*, TEAD-YAP block -1, GPR151 confirm 0 and GPR119 ag 5.
`COc1cc(/C=N/NC(=O)CCN2CCN(C)CC2)ccc1O` gave FBW7 activator 0, MITF primary 23, GPR151 activ 0 and TEAD-YAP block -4.
`CCCCC(Sc1nc2ccccc2c2nc(-c3ccccc3OC)nn12)C(=O)OCC` (stereo not drawn) gave FBW7 activator 0, MITF primary -3, GPR151 activ 5.4*, TEAD-YAP block -8, GPR151 confirm 0 and GPR119 ag 2.
For O=C1COc2cc(S(=O)(=O)Nc3ccc(F)cc3)ccc2N1 the results were FBW7 activator 0, MITF primary 7, GPR151 activ 6.7*, TEAD-YAP block -6, GPR151 confirm 1 and GPR119 ag 0.
Cc1cc(NC(=O)CSc2nnc(-c3ccc(Cl)cc3)c(-c3ccc(Cl)cc3)n2)ccc1Cl was read as FBW7 activator 0, MITF primary -8, GPR151 activ -1 and TEAD-YAP block 21.
